Assay results taken from PMC9911399, “Two distinct binding modes provide the RNA-binding protein RbFox with extraordinary sequence specificity”.
Residue numbers refer to the chain shown, from its start. In all, about 16,000 sequences were measured (“ka relative to ugcaugu”: median about 0.0091, highest 2% from about 0.032 on). For the sample, the highest values were picked, then their nearest neighbours and some sequences at random.

T1: RBFOX1 RRM (Homo sapiens, UniProt Q9NWB1 109-208)
T1 sequence: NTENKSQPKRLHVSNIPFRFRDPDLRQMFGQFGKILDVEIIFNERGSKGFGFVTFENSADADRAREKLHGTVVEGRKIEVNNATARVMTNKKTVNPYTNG

B1: GCUAGGA (DNA:RNA)
RNA: GGGAGACCGGAAUUCAGAUUGUCCGCUAGGAUUAAAUCCCGUCGUAGCCACCA
DNA 1: CAATCTGAATTCCGGTCTCCC
DNA 2: TGGTGGCTACGACGGGATT
B2: UCAGCGA (DNA:RNA)
RNA: B1 RNA with G25U, U27A, A28G, G29C
DNA 1: CAATCTGAATTCCGGTCTCCC
DNA 2: TGGTGGCTACGACGGGATT
B3: ACCACAA (DNA:RNA)
RNA: B1 RNA with G25A, U27C, G29C, G30A
DNA 1: CAATCTGAATTCCGGTCTCCC
DNA 2: TGGTGGCTACGACGGGATT
B4: GUCGAGG (DNA:RNA)
RNA: B1 RNA with C26U, U27C, A28G, G29A, A31G
DNA 1: CAATCTGAATTCCGGTCTCCC
DNA 2: TGGTGGCTACGACGGGATT
B5: GACCCGU (DNA:RNA)
RNA: B1 RNA with C26A, U27C, A28C, G29C, A31U
DNA 1: CAATCTGAATTCCGGTCTCCC
DNA 2: TGGTGGCTACGACGGGATT
B6: AGAUGGC (DNA:RNA)
RNA: B1 RNA with G25A, C26G, U27A, A28U, A31C
DNA 1: CAATCTGAATTCCGGTCTCCC
DNA 2: TGGTGGCTACGACGGGATT
B7: CGCUGGA (DNA:RNA)
RNA: B1 RNA with G25C, C26G, U27C, A28U
DNA 1: CAATCTGAATTCCGGTCTCCC
DNA 2: TGGTGGCTACGACGGGATT
B8: GCUAUGG (DNA:RNA)
RNA: B1 RNA with G29U, A31G
DNA 1: CAATCTGAATTCCGGTCTCCC
DNA 2: TGGTGGCTACGACGGGATT
B9: CACCGAC (DNA:RNA)
RNA: B1 RNA with G25C, C26A, U27C, A28C, G30A, A31C
DNA 1: CAATCTGAATTCCGGTCTCCC
DNA 2: TGGTGGCTACGACGGGATT
B10: GGAAGCG (DNA:RNA)
RNA: B1 RNA with C26G, U27A, G30C, A31G
DNA 1: CAATCTGAATTCCGGTCTCCC
DNA 2: TGGTGGCTACGACGGGATT
B11: CUCUACU (DNA:RNA)
RNA: GGGAGACCGGAAUUCAGAUUGUCCCUCUACUUUAAAUCCCGUCGUAGCCACCA
DNA 1: CAATCTGAATTCCGGTCTCCC
DNA 2: TGGTGGCTACGACGGGATT
B12: GUCAUUG (DNA:RNA)
RNA: B11 RNA with C25G, U28A, A29U, C30U, U31G
DNA 1: CAATCTGAATTCCGGTCTCCC
DNA 2: TGGTGGCTACGACGGGATT
B13: GUCCUGA (DNA:RNA)
RNA: B1 RNA with C26U, U27C, A28C, G29U
DNA 1: CAATCTGAATTCCGGTCTCCC
DNA 2: TGGTGGCTACGACGGGATT
B14: UGGCUGC (DNA:RNA)
RNA: B1 RNA with G25U, C26G, U27G, A28C, G29U, A31C
DNA 1: CAATCTGAATTCCGGTCTCCC
DNA 2: TGGTGGCTACGACGGGATT
B15: UGAUUCG (DNA:RNA)
RNA: B11 RNA with C25U, U26G, C27A, A29U, U31G
DNA 1: CAATCTGAATTCCGGTCTCCC
DNA 2: TGGTGGCTACGACGGGATT
B16: UGGCUGA (DNA:RNA)
RNA: B1 RNA with G25U, C26G, U27G, A28C, G29U
DNA 1: CAATCTGAATTCCGGTCTCCC
DNA 2: TGGTGGCTACGACGGGATT
B17: UGCUGGC (DNA:RNA)
RNA: B11 RNA with C25U, U26G, A29G, C30G, U31C
DNA 1: CAATCTGAATTCCGGTCTCCC
DNA 2: TGGTGGCTACGACGGGATT
B18: CGGCUGC (DNA:RNA)
RNA: B11 RNA with U26G, C27G, U28C, A29U, C30G, U31C
DNA 1: CAATCTGAATTCCGGTCTCCC
DNA 2: TGGTGGCTACGACGGGATT
B19: CGGCUGA (DNA:RNA)
RNA: B1 RNA with G25C, C26G, U27G, A28C, G29U
DNA 1: CAATCTGAATTCCGGTCTCCC
DNA 2: TGGTGGCTACGACGGGATT
B20: GUGCUGA (DNA:RNA)
RNA: B1 RNA with C26U, U27G, A28C, G29U
DNA 1: CAATCTGAATTCCGGTCTCCC
DNA 2: TGGTGGCTACGACGGGATT
B21: UGAUGGC (DNA:RNA)
RNA: B1 RNA with G25U, C26G, U27A, A28U, A31C
DNA 1: CAATCTGAATTCCGGTCTCCC
DNA 2: TGGTGGCTACGACGGGATT
B22: ACUAAUA (DNA:RNA)
RNA: B1 RNA with G25A, G29A, G30U
DNA 1: CAATCTGAATTCCGGTCTCCC
DNA 2: TGGTGGCTACGACGGGATT
B23: UCAUCUC (DNA:RNA)
RNA: B11 RNA with C25U, U26C, C27A, A29C, C30U, U31C
DNA 1: CAATCTGAATTCCGGTCTCCC
DNA 2: TGGTGGCTACGACGGGATT
B24: ACUUGAA (DNA:RNA)
RNA: B1 RNA with G25A, A28U, G30A
DNA 1: CAATCTGAATTCCGGTCTCCC
DNA 2: TGGTGGCTACGACGGGATT
B25: UAACAGC (DNA:RNA)
RNA: B11 RNA with C25U, U26A, C27A, U28C, C30G, U31C
DNA 1: CAATCTGAATTCCGGTCTCCC
DNA 2: TGGTGGCTACGACGGGATT
B26: CCUUGGA (DNA:RNA)
RNA: B1 RNA with G25C, A28U
DNA 1: CAATCTGAATTCCGGTCTCCC
DNA 2: TGGTGGCTACGACGGGATT
B27: UGAGAAC (DNA:RNA)
RNA: B11 RNA with C25U, U26G, C27A, U28G, C30A, U31C
DNA 1: CAATCTGAATTCCGGTCTCCC
DNA 2: TGGTGGCTACGACGGGATT
B28: GACUAUG (DNA:RNA)
RNA: B11 RNA with C25G, U26A, C30U, U31G
DNA 1: CAATCTGAATTCCGGTCTCCC
DNA 2: TGGTGGCTACGACGGGATT
B29: UAACGUU (DNA:RNA)
RNA: B11 RNA with C25U, U26A, C27A, U28C, A29G, C30U
DNA 1: CAATCTGAATTCCGGTCTCCC
DNA 2: TGGTGGCTACGACGGGATT
B30: CGCGUCG (DNA:RNA)
RNA: B11 RNA with U26G, U28G, A29U, U31G
DNA 1: CAATCTGAATTCCGGTCTCCC
DNA 2: TGGTGGCTACGACGGGATT
B31: CGCACGC (DNA:RNA)
RNA: B11 RNA with U26G, U28A, A29C, C30G, U31C
DNA 1: CAATCTGAATTCCGGTCTCCC
DNA 2: TGGTGGCTACGACGGGATT
B32: GCACGCG (DNA:RNA)
RNA: B1 RNA with U27A, A28C, G30C, A31G
DNA 1: CAATCTGAATTCCGGTCTCCC
DNA 2: TGGTGGCTACGACGGGATT
B33: GCACGCU (DNA:RNA)
RNA: B1 RNA with U27A, A28C, G30C, A31U
DNA 1: CAATCTGAATTCCGGTCTCCC
DNA 2: TGGTGGCTACGACGGGATT
B34: GCGCAGA (DNA:RNA)
RNA: B1 RNA with U27G, A28C, G29A
DNA 1: CAATCTGAATTCCGGTCTCCC
DNA 2: TGGTGGCTACGACGGGATT
B35: CGCCACG (DNA:RNA)
RNA: B11 RNA with U26G, U28C, U31G
DNA 1: CAATCTGAATTCCGGTCTCCC
DNA 2: TGGTGGCTACGACGGGATT
B36: GCACGUC (DNA:RNA)
RNA: B1 RNA with U27A, A28C, G30U, A31C
DNA 1: CAATCTGAATTCCGGTCTCCC
DNA 2: TGGTGGCTACGACGGGATT
B37: GCACCGC (DNA:RNA)
RNA: B1 RNA with U27A, A28C, G29C, A31C
DNA 1: CAATCTGAATTCCGGTCTCCC
DNA 2: TGGTGGCTACGACGGGATT
B38: GCGCACC (DNA:RNA)
RNA: B11 RNA with C25G, U26C, C27G, U28C, U31C
DNA 1: CAATCTGAATTCCGGTCTCCC
DNA 2: TGGTGGCTACGACGGGATT
B39: GCGCACG (DNA:RNA)
RNA: B11 RNA with C25G, U26C, C27G, U28C, U31G
DNA 1: CAATCTGAATTCCGGTCTCCC
DNA 2: TGGTGGCTACGACGGGATT
B40: GCACCCG (DNA:RNA)
RNA: B1 RNA with U27A, A28C, G29C, G30C, A31G
DNA 1: CAATCTGAATTCCGGTCTCCC
DNA 2: TGGTGGCTACGACGGGATT
B41: GCGUCCG (DNA:RNA)
RNA: B11 RNA with C25G, U26C, C27G, A29C, U31G
DNA 1: CAATCTGAATTCCGGTCTCCC
DNA 2: TGGTGGCTACGACGGGATT

molecular target: T1, RBFOX1 RRM; experiment: EMSA; HiTS-Eq, 1 nM pool, 10 min; buffer printed only for the single-RNA assays: 10 mM Tris pH 7.5, 150 mM NaCl, 3.4 mM EDTA, 0.001% NP-40, 30 C; conditions: tags: His6 N-terminal (pET28a); label: 5' 32P
Method in brief: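 Purified RbFox RRM (wild type or mutant) was equilibrated for 10 min in 50 µL with 1 nM of a 5′-radiolabelled pool of RNA with 7 randomized nucleotides, its flanks annealed to DNA oligonucleotides, across increasing protein concentrations. Free RNA was separated by 8% native PAGE, excised, reverse-transcribed, PCR-barcoded and sequenced on an Illumina HiSeq 2500. Relative association constants came from read-count changes of each variant against the control reaction, normalised to the cognate motif.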

First: B1
Second: B2
The binding signal of the first is higher: 0.00693 KA relative to UGCAUGU for the first, 0.00561 KA relative to UGCAUGU for the second.

Compared with B3, B4 is higher in binding signal: 0.00102 KA relative to UGCAUGU for the first, 0.0114 KA relative to UGCAUGU for the second.

First: B5
Second: B6
The binding signal of the first is lower: 0.00715 KA relative to UGCAUGU for the first, 0.0111 KA relative to UGCAUGU for the second.

First: B7
Second: B8
The binding signal of the first is lower: 0.00997 KA relative to UGCAUGU for the first, 0.0134 KA relative to UGCAUGU for the second.

First: B9
Second: B10
The binding signal of the first is lower: 0.00223 KA relative to UGCAUGU for the first, 0.0177 KA relative to UGCAUGU for the second.

First: B11
Second: B12
The binding signal of the first is lower: 0.00629 KA relative to UGCAUGU for the first, 0.0126 KA relative to UGCAUGU for the second.

Compared with B13, B14 is higher in binding signal: 0.0213 KA relative to UGCAUGU for the first, 0.0373 KA relative to UGCAUGU for the second.

Compared with B15, B16 is higher in binding signal: 0.0228 KA relative to UGCAUGU for the first, 0.036 KA relative to UGCAUGU for the second.

First: B17
Second: B18
The binding signal of the first is higher: 0.0238 KA relative to UGCAUGU for the first, 0.018 KA relative to UGCAUGU for the second.

First: B19
Second: B20
The binding signal of the first is lower: 0.022 KA relative to UGCAUGU for the first, 0.0323 KA relative to UGCAUGU for the second.

First: B21
Second: B22
The binding signal of the first is higher: 0.0129 KA relative to UGCAUGU for the first, 0.00101 KA relative to UGCAUGU for the second.

Compared with B23, B24 is higher in binding signal: 0.00423 KA relative to UGCAUGU for the first, 0.0101 KA relative to UGCAUGU for the second.

First: B25
Second: B26
The binding signal of the first is lower: 0.00375 KA relative to UGCAUGU for the first, 0.00739 KA relative to UGCAUGU for the second.

First: B27
Second: B28
The binding signal of the first is lower: 0.0124 KA relative to UGCAUGU for the first, 0.0187 KA relative to UGCAUGU for the second.

First: B29
Second: B30
The binding signal of the first is lower: 0.00814 KA relative to UGCAUGU for the first, 0.0133 KA relative to UGCAUGU for the second.

First: B31
Second: B32
The binding signal of the first is lower: 0.0306 KA relative to UGCAUGU for the first, 0.0376 KA relative to UGCAUGU for the second.

First: B33
Second: B34
The binding signal of the first is higher: 0.0317 KA relative to UGCAUGU for the first, 0.0118 KA relative to UGCAUGU for the second.

Compared with B35, B36 is higher in binding signal: 0.0114 KA relative to UGCAUGU for the first, 0.0416 KA relative to UGCAUGU for the second.

First: B37
Second: B38
The binding signal of the first is lower: 0.00949 KA relative to UGCAUGU for the first, 0.0133 KA relative to UGCAUGU for the second.

First: B39
Second: B40
The binding signal of the first is higher: 0.062 KA relative to UGCAUGU for the first, 0.00754 KA relative to UGCAUGU for the second.

In the case of B41, the binding signal is reported as 0.0136 KA relative to UGCAUGU.
